HCV inhibitor: blocks hepatitis C virus. Huh7.5.1 HCVcc-Cre infection, luciferase reporter, 44 h. AID 651820. 3.4% of 340,000 active. Potency, µM (highest dose often 41.8 µM), without a hit: at the highest dose activity change, negative = inhibition, usual class: inhibitors; note: potency is the fitted concentration of half-maximal effect
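Antiviral activity was scored by luciferase reporter output from cells infected with HCVcc-Cre (~0.5 moi) in presence of compound, 44 h infection period, cells seeded 1,000/well 4 h prior.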
Pf growth 48h: inhibits P. falciparum growth in the first generation, 48 h. P. falciparum luciferase growth in erythrocytes, 48 h. Potency, µM (top dose mostly 28.7 µM), for inactives: at the highest dose activity change, negative = inhibition, hits mostly inhibitors. 5.9% of 310,000 active. AID 504832; note: potency is the fitted concentration of half-maximal effect
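A one-generation exposure of luciferase-tagged malaria parasites in RPMI 1640/Albumax erythrocyte culture, 37 C and 5% CO2. Inhibition is inferred from decreased luminescence after adding detection reagent.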
Pf growth 96h: inhibits malaria parasite growth, 96 h. 6.9% of 320,000 active. P. falciparum luciferase reporter growth, 96 h. Potency, µM (highest dose often 28.7 µM), without a hit: at the top dose activity change, negative = inhibition, actives largely listed as inhibitors. AID 504834; note: potency is the fitted concentration of half-maximal effect
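Two-generation exposure (96 h) targets delayed-death phenotype. Reporter parasites carrying integrated firefly luciferase, in red cells at 2% hematocrit and 0.05% parasitemia final, kept at 37 C, 5% CO2; luminescence loss indicates inhibition.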
HCMV inh: blocks human cytomegalovirus replication; HFF cells, HCMV-luciferase reporter, 72 h; active compounds read low; activity change, negative = inhibition, % at 57.5 µM; 4.5% of 410,000 active; in the data active = activity change below about -60%; inconclusive = no clear call, values can overlap the other calls; inactive = above about -39%
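HFF cells seeded 16 h at 37C, treated with compounds, infected with luciferase-reporter HCMV at MOI 1 PFU/cell; luciferase read at 72 h post infection, normalized to buffer-only and Salinomycin controls.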
* marks the source's active call; other numbers are inactive results; i = inactive; ? = inconclusive; . = no result shown; [ ] = remark or other dose. Sampled rows, rich in hits. Any-hit rate of the full collection: about 13%. Unless noted, calls come from the whole dose curve; as a rule, active = well fitted inhibition curve with a large enough effect; inconclusive = small, poorly fitted or top-dose-only effect, or another doubt; inactive = no such curve, though single readings can be large or run the other way. % is set by controls: 0 for no effect and ±100 for the full control effect.

SMILES | HCV inhibitor | Pf growth 48h | Pf growth 96h | HCMV inh
Cn1c(N2CCN(C(=O)Nc3ccc(F)cc3)CC2)nc2ccccc21 | ? | ? | -20% | -39
CC(C)n1cc(/C=C/c2cc[n+](C)cc2)c2ccccc21 | 32µM* | 0.52µM* | ? | -95*
O=C(CSc1nnnn1-c1ccccc1)N1CCNC1=O | 13% | 12% | ? | -15
COc1ccc(-n2ncc(N(C)n3cccc3)c(Cl)c2=O)cc1 | 13% | 306% | i | 79
COc1cc(-c2nccc3[nH]nc(-c4ccncc4)c23)cc(OC)c1OC | . | . | . | -9
CC(C)c1nnc(NC(=O)c2nc(S(=O)(=O)Cc3ccccc3)ncc2Cl)s1 | ? | -11% | 29% | -110*
Cc1nn(C)cc1C(C(=O)NC1CCCCC1)N(C(=O)Cc1cccs1)c1ccc(F)cc1 (stereo not drawn) | 32% | 0% | 22% | -7
C/C(=N\NC(=O)c1cc(-c2ccccn2)nc2ccccc12)c1cccc([N+](=O)[O-])c1 | ? | ? | 10µM* | 48
Cc1ccc(S(=O)(=O)N2CCOCC2)cc1NC(=O)CN1CCN(c2ccc(O)cc2)CC1 | 19% | ? | ? | -61*
CCc1ccc(CN(Cc2cccnc2)C(=O)/C=C/c2ccc(OC)cc2)cc1 | ? | 8.3µM* | ? | 98
Cc1ccccc1C(=O)N1CCC(c2nc3ccccc3s2)CC1 | . | . | . | -16
COc1cccc(/C=N/Nc2nnc3c(n2)[nH]c2ccccc23)c1OC | 5% | -6% | 0% | 83
COc1ccc(OC)c(C2Nc3c(C)cc(C)cc3-c3cc(C)nn32)c1 (stereo not drawn) | . | . | . | 11
Cc1ccc(C(C(=O)NC2CCCCC2)N2CCOCC2)cc1 (stereo not drawn) | -1% | 16% | 10µM* | ?
O=C(N/N=C/c1ccc(O)c([N+](=O)[O-])c1)C1CC1(c1ccccc1)c1ccccc1 (stereo not drawn) | -3% | ? | 336% | -38
Cc1cc(C)c(/C=N/n2c(C)cc(C)c(C#N)c2=O)c(C)c1 | -19% | ? | 10µM* | -17
COc1ccc(-c2nn(-c3ccccc3)cc2C(=O)NCC(c2cccs2)N2CCOCC2)cc1 (stereo not drawn) | ? | 13µM* | ? | -38
CCCCOc1ccc(C(=O)NCC(=O)NC2CC2)cc1 | 13% | 5% | 30% | -16
CC(=O)Nc1cccc(C(=O)OCc2csc(CC(=O)Nc3ccccc3C)n2)c1 | -5% | 9.3µM* | ? | 89
COc1ccc(NC(=O)O/N=C2/CCCc3ccc(OC)cc32)cc1 | 2.8µM* | -7% | 7% | -73*
CCc1noc(-c2ccc(N3CCC(C)CC3)c([N+](=O)[O-])c2)n1 | . | . | . | 70
Cc1ccc(C(=O)CSc2ncnc3ccccc23)o1 | 4% | 15%[5.75 µM] | 15% | -60*
Cc1cn([C@H]2C[C@H](O)[C@@H](CO)O2)c(=O)[nH]c1=O | . | -1% | 6% | .
COc1ccc(-c2[nH]c3ccccc3c2SCCNC(=O)c2ccccc2)cc1 | 13µM* | -12% | ? | -28
Cc1cc(N/N=C/c2cccc(Cl)c2)nc(-n2nc(C)cc2C)n1 | 18µM* | 1.2µM* | ? | -87*
SMILES | HCV inhibitor | Pf growth 48h | Pf growth 96h | HCMV inh
Cc1ccc(OCC(=O)Nc2ccc(S(=O)(=O)N3CCOCC3)cc2)c(C)c1 | 5% | ? | 20% | -12
O=[N+]([O-])c1ccc(N2CCN(c3ccc([N+](=O)[O-])cc3CO)CC2)c(CO)c1 | 3.2µM* | ? | ? | -66*
O=C(CSc1nc2cc(Cl)ccc2s1)NCC1CCCO1 (stereo not drawn) | 1% | . | . | -17
CCOc1ccccc1NC(=O)CSc1nnc(CNC(=O)COc2ccc(Cl)cc2)o1 | -2% | 6% | 10µM* | -14
O=C(CN1CCN(C(=O)c2ccco2)CC1)Nc1cccc(S(=O)(=O)N2CCCC2)c1 | -8% | ? | 10µM* | -12
O=C(/C=C/c1ccccc1Cl)Nc1nc(-c2cccs2)ns1 | . | . | . | 58
CC(C)(Oc1ccc(Br)cc1)C(=O)Nc1cc(-c2nc3ccccc3[nH]2)ccc1Cl | . | . | . | -16
Cc1ccc2onc(CC(=O)N3CCN(c4cc(Cl)ccc4C)CC3)c2c1 | . | . | . | -8
COc1cccc2sc(N(CCN(C)C)C(=O)/C=C/c3cccs3)nc12 | ? | -28% | ? | 0
C=CCNCCOCCOc1ccccc1-c1ccccc1 | -11% | ? | 130% | ?
CC(=O)Oc1ccc(-c2csnn2)cc1 | 1% | 6% | 16% | ?
CCC(C)Sc1ccc([C@@H]2[C@@H]3C(=O)N(CC)C(=O)[C@@H]3[C@]3(C(=O)OC)CCCCN23)cc1OC (stereo partly drawn) | 11µM* | . | . | 14
O=C(Nc1nc2c(s1)CCCC2)c1ccc(S(=O)(=O)N2CCCc3ccccc32)cc1 | ? | ? | 10µM* | -85*
CCSc1ccccc1C(=O)N1CCN(c2nc3ccccc3s2)CC1 | . | . | . | -67*
CCCn1c(=S)[nH]c2cc(C(=O)N3CCc4ccccc43)ccc2c1=O | ? | 24% | -10% | -39
Cc1nnc(N/N=C/c2cccc(C(F)(F)F)c2)n1N | 20% | -4% | 15µM* | -40
CCCc1cc(=O)oc2c3c(ccc12)OCN(Cc1ccc(OC)cc1)C3 | . | . | . | -29
COc1ccc(N=C(NN)c2ccc3ccccc3n2)cc1 | 6% | 130% | 2% | -89*
Cc1cc(NC(=O)c2ccc(NC(=O)C(C)Oc3ccccc3)cc2)no1 (stereo not drawn) | 0% | 6.6µM* | . | -28
Cc1ccc(CCNC(=O)c2cccc(Nc3nc4ccccc4nc3-n3nc(C)cc3C)c2)cc1 | . | . | . | -1
O=C(Nc1ccc(S(=O)(=O)NC2=NCCCCC2)cc1)c1ccc([N+](=O)[O-])s1 | ? | 10µM* | 13µM* | -39
Cc1cccc(NC(=O)NCCN2C(=O)C3C4C=CC(C4)C3C2=O)c1 (stereo not drawn) | 12% | . | 12µM* | 81
COc1cc(C#Cc2c(-c3cncn3C)n(C)c3ccc(-c4cnc(OC)nc4)cc23)cc(OC)c1 | ? | ? | 2.6µM* | 4
Cc1ccc(Cl)cc1Nc1nn2c(=O)c3ccc(C(=O)NC(C)c4ccccc4)cc3nc2s1 (stereo not drawn) | . | . | . | 2
COc1ccccc1N1CCN(C(=O)c2cc3c(-c4ccccc4F)nn(C)c3s2)CC1 | . | . | . | -27
SMILES | HCV inhibitor | Pf growth 48h | Pf growth 96h | HCMV inh
C=CCN=C1S/C(=C/c2ccc([N+](=O)[O-])cc2)C(=O)N1CC=C | -11% | -7% | ? | -16
CCCOc1c(Br)cc(C2C3=C(CCCC3=O)N(C)C3=C2C(=O)CCC3)cc1OC | 7% | 9.3µM* | -18% | -9
O=C(NCC(c1cccs1)N1CCOCC1)c1cn(-c2ccccc2)nc1-c1ccccc1 (stereo not drawn) | ? | ? | 13µM* | -9
CN(/N=C/c1ccccc1Cl)c1ncc(Cl)cc1C(F)(F)F | -4% | 37% | 0% | 23
COc1ccc(OCC(=O)Nc2cccc(-c3nc4ccccc4[nH]3)c2)cc1 | ? | ? | 12µM* | 82
COc1ccccc1CC(NC(C)=O)C(=O)NC1CCN(C(=O)Nc2cccc(F)c2)CC1 (stereo not drawn) | 11% | -21% | 1.3µM* | -9
CC(=O)c1ccc(NC(=O)CN(C)S(=O)(=O)c2cc3c(cc2C)NC(=O)CO3)cc1 | . | . | . | -3
O=C(COCc1cc(-c2ccc(F)cc2)on1)Nc1cc(Cl)ccc1O | . | . | . | 9

High-throughput results from PubChem BioAssay.
